# Compound activity: PubChem BioAssay, several laboratories
# A selection: hits, their analogues and other compounds. The true share with any hit is near 2%.
# PolyA inh: blocks polyadenylation in yeast reporter cells | activity score, % at 12 µM | actives 0.02% (n = 300,000) | S. cerevisiae SKY197-pL101 polyadenylation reporter, beta-gal luminescence; efflux-impaired pdr1/pdr3 knockout yeast; score 100 = 6 SD above DMSO;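 active means lowest replicate activity score at least 50, where 100 means six control SD above control mean; inconclusive means lowest score under 50 but half or more replicates reach 50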;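 further: yeast exposed to compound for 9 h at 30 °C; higher score means more reporter readthrough which indicates perturbed polyadenylation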
# Platelet DG rel: modulates dense granule release in human platelets | AID 1663 | inhibition, %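 (compounds screened at 7.5 µM in platelet-rich plasma)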 | human platelet-rich plasma, SFLLRN dense granule ATP release, luminescence | actives 0.22% (n = 300,000);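 active means mean replicate score, as percent of positive control, at or above 50; inconclusive means mean below 50 but at least one replicate at or above 50; inactive means mean and every replicate below 50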
# SKKanGAS inh: blocks kanamycin growth of S. pyogenes SKKanGAS strain; BacTiter-Glo, 6 h; inhibition, % at 7.5 µM; actives 1.3% (n = 300,000); AID 1662;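 active means mean replicate score, as percent of positive control median, at least 50; inconclusive means mean below 50 but one replicate at or above 50; inactive means mean and every replicate below 50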;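 further: strain carries kanamycin resistance gene driven by streptokinase promoter and grows in 40 µg/ml kanamycin; loss of luminescence reflects streptokinase promoter inhibition or plain growth inhibition; 0% = median of DMSO wells and 100% = positive control at its reference dose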
# Calb FLC: affects C. albicans growth with fluconazole; AID 1979; C. albicans CaCi-2 (fluconazole-resistant clinical isolate) + fluconazole, Alamar Blue growth, 48 h; actives 0.57% (n = 300,000); growth inhibition, % (concentration not given with the values);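 active means growth inhibition above about 58% in most replicates, limit read from the data, passing the limit was not always enough; inconclusive means exactly half the replicates above a set limit; inactive means most replicates below a set limit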;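 further: all wells also contain fluconazole at 8 µg/ml as a sub-toxic cotreatment; 0% = median of DMSO wells and 100% = median of geldanamycin control wells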
# Yeast superoxide: yeast age-related superoxide inhibition as caloric restriction mimetic | S. cerevisiae aged cells, superoxide DHE fluorescence; active compounds read low | superoxide response (% of plate mean), % at 10 µM | actives 0.18% (n = 330,000);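 active means superoxide response under a set limit, about three screen SD below normal, cut at about 65% in these data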;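 further: yeast aged for seven days with compound at 30 °C before DHE staining; 100% = average MFI of all compound-treated wells on the plate with controls excluded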
# Numbers without * were called inactive; ? = inconclusive; . = no result shown.
SMILES,PolyA inh,Platelet DG rel,SKKanGAS inh,Calb FLC,Yeast superoxide
O=[N+]([O-])c1ccc(S(=O)(=O)Nc2nc3ccccc3nc2Nc2ccccc2)cc1,-7,5,1,105*,122
Cc1c(Cl)ccc(S(=O)(=O)Nc2cccnc2)c1Cl,24,-4,0,77*,95
COc1cc(/C=C/C(=O)OCC(=O)c2c(N)n(C)c(=O)n(C)c2=O)ccc1OC(F)F,5,1,19,-7,95
O=C(NNC(=O)c1cccnc1SCc1cccc([N+](=O)[O-])c1)c1ccccn1,-11,-18,75*,?,110
Cc1cc(=O)oc(C)c1C(=O)NCCNC(=O)c1c(C)cc(=O)oc1C,-16,85*,-3,2,100
Cc1cccc(N2CCN(CC(O)COc3ccccc3Cl)CC2)c1 (stereo unspecified),3,-4,9,-7,100
COc1ccc(C(=O)OCC(=O)Nc2nnc(-c3ccccc3)o2)cc1,7,-27,59*,63,93
O=C(NCc1ccccc1)C1CCC(=O)N(CCCN2CCCC2=O)C1 (stereo unspecified),2,-6,-1,0,98
O=C(O)CCC1c2cc3c4cc2OC2Oc5cc6c(cc51)C(CCC(=O)O)c1cc5c7cc1OC(O6)c1cc6cc(c1)Oc1cc(cc(C(=O)O)c1)Oc1cc8cc(c1)C(Oc1cc(c(cc1C5CCC(=O)O)C3CCC(=O)O)OC(O4)c1cc(cc(c1)Oc1cc(cc(C(=O)O)c1)O8)Oc1cc(cc(C(=O)O)c1)Oc1cc(cc2c1)Oc1cc(cc(C(=O)O)c1)O6)O7 (stereo unspecified),13,2,11,0,106
COc1cccc(-c2nnc(NC(=O)c3ccc(Cl)s3)o2)c1,3,7,96*,35,130
NC(=O)c1ccc(NC(=O)c2cccc3c2OCCCO3)cc1,-1,0,-4,-1,103
COc1cc(/C=N/NC(=S)Nc2cccc(Cl)c2C)ccc1OCC(=O)N1CC(C)OC(C)C1 (stereo unspecified),7,1,10,-12,117
CCn1c(SCC(=O)NC2CC2)nnc1-c1cccc(OC)c1,21,-8,-8,.,103
COc1ccc(-n2c(C)c(C(C)=O)c(C(C)=O)c2C)cc1OC,0,53*,-1,-18,99
COCCn1c(-c2ccccc2)cnc1SCC(=O)Nc1cccc2ccccc12,-18,-5,0,?,111
N=C(N)c1ccc(OCCCCCOc2ccc(C(=N)N)cc2)cc1,-12,-2,108*,.,118
COc1ccc(-n2ccnc(SCC(=O)NCc3ccccc3Cl)c2=O)cc1,-13,-15,5,?,88
CCOc1cc(/C=C2\SC(=N)N(c3nccs3)C2=O)ccc1OCCN1CCOCC1,20,-2,80*,-2,106
CCn1cc(C(=O)O)c(=O)c2cc(F)c(N3CCN(S(=O)(=O)c4ccc(Br)cc4)CC3)cc21,1,-10,34,0,100
COc1ccc(N(CC(=O)N2CCOCC2)S(C)(=O)=O)cc1OC,4,6,0,-3,95
O=C(O)c1ccc(-c2nc(-c3ccccc3)cs2)cc1,1,30,7,?,80
CCOc1ccc(CN(C(=O)c2ccccn2)c2ccc(OC)c(Cl)c2)cc1,13,-13,-3,1,98
Cc1cccc(NCc2ccc(O)c3ncccc23)c1C,0,0,11,104*,98
O=[N+]([O-])c1cccc(/C=C/c2ccc3cccc(O)c3n2)c1,-3,-2,84*,-2,89
Oc1ccc(C2=NN(c3ccccc3)C(c3ccc(F)cc3)C2)cc1 (stereo unspecified),-5,18,81*,-8,111
SMILES,PolyA inh,Platelet DG rel,SKKanGAS inh,Calb FLC,Yeast superoxide
O=[N+]([O-])c1ccc(/C=N/Nc2ncccc2[N+](=O)[O-])s1,-36,13,12,1,103
Cc1cccc(NC(=O)NCc2cccnc2)c1C,18,37,1,-6,102
CN1/C(=C\C=N\O)C(C)(C)c2ccccc21,4,-1,5,7,98
O=[N+]([O-])c1c(Nc2ccc(O)cc2)cc(Cl)c2nonc12,-22,56*,-9,87*,121
O=C(NCC1CC1)[C@]1(C(F)(F)F)C[C@H](CCC2CCCCC2)CCCO1,9,2,4,2,.
O=C(Nc1ccc(N2CCN(C(=O)c3ccc(Cl)cc3)CC2)cc1)c1cccnc1,0,-5,6,1,114
C=CCNC(=S)Nc1sc2c(c1C(=O)OCC)CC(C(C)C)OC2 (stereo unspecified),3,9,9,3,84
COc1cc(/C=N/Nc2ncnc3sc4c(c23)CCC4)ccc1O,-32,2,70*,-7,.
COc1cc(-c2nc3ccccn3c2NCc2ccccc2)ccc1SC1CCCCC1,-6,-9,28,29,108
Cc1ccc(S(=O)(=O)N2C(=O)CCC2C(=O)O/N=C(\N)c2cccc([N+](=O)[O-])c2)cc1 (stereo unspecified),-10,17,2,4,107
CCOC(=O)c1ccc(Nc2nc(C)nc3c2nnn3Cc2ccccc2)cc1,1,2,53*,7,107
Cc1ccc(O)c(C(=O)c2cnc3c(c2)CN(C)C(=O)N3)c1,11,-2,-8,-14,89
COc1cccc(/C=N/NC(=O)c2ccc3nc[nH]c3c2)c1O,7,12,-6,-3,92
Cc1nn(-c2nc3ccccc3[nH]2)c(=O)c2ccccc12,-18,81*,?,-1,80
COc1cccc2sc(Nc3nnc(-c4ccc(F)cc4)o3)nc12,?,-2,88*,117*,93
COc1cc(CC(=O)OCc2ccccc2F)cc(OC)c1OC,-4,-1,-1,3,100
S=c1[nH]nc(-c2cc(-c3ccccc3)n[nH]2)n1/N=C/c1c(Cl)cccc1Cl,-19,-7,61*,-1,110
C/C(=N\NC(=O)c1cc2ccccc2cc1O)c1cc2ccccc2o1,0,1,78*,-4,113
Cc1ccc(-c2cnn(-c3ccccc3)c2N)cc1,-7,52*,10,-5,84
COc1ccc([N+](=O)[O-])c(S(=O)(=O)c2ccccc2)n1,-49,1,4,-19,104
CCC(C)[C@H](NS(=O)(=O)c1ccc(C)cc1)C(=O)N1CCC(C(=O)N2CCC(C(N)=O)CC2)CC1 (stereo partly specified),-9,3,4,-9,114
Clc1ccc(-c2csc(N3CCCCCC3)n2)cc1,-18,-8,54*,-6,93
O=C(O)C(NS(=O)(=O)c1ccc(F)cc1)c1ccccc1 (stereo unspecified),17,-1,5,-9,86
COCCN1CC(CNC(=O)c2cc(COc3ccc(C)c(C)c3)on2)CC1=O (stereo unspecified),-3,0,5,2,98
Cc1ccc(S(=O)(=O)N2CCN(C(=O)C(Cc3ccccc3)NC(=O)c3ccccc3)CC2)cc1 (stereo unspecified),.,.,.,.,113
COc1ccc(C(=O)NNC(=S)NC(=O)c2ccc(OC)cc2)cc1,1,3,94*,68,123
